Most compounds without a hit are left out; they make up all but 3.8% or so of the library.
Nrf2 ARE act: activators of Nrf2 (ARE) signaling | AREc32 ARE-luciferase reporter (MCF7-derived line), luminescence, 24 h | Potency, µM (highest dose often 46.1 µM), for the others: at the highest dose activation, actives largely listed as activators | actives 0.31% (n = 410,000) | AID 624171; further: % of control where 0% means no effect; nearly all actives have a fitted effect of over 65% in size
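Quantitative high-throughput format: AREc32 reporter cells, 1000 per well, received compound by pin transfer and were incubated 24 hr at 37 deg C, 5% CO2, before Steady-Glo luminescence detection.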
Nrf2 block: Nrf2 pathway inhibition; A549 ARE-Fluc reporter, luciferase luminescence, 18-24 h; Potency, µM (titrated, usually from 46 µM), without a hit: top-dose activity change, negative = inhibition, hits mostly inhibitors; actives 2.1% (n = 360,000); further: on the % scale 0 is the no-effect control and ±100 the full control effect; nearly all actives have a fitted effect of over 60% in size
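Quantitative HTS in A549 cells stably bearing an antioxidant response element-firefly luciferase construct. Inhibition of Nrf2-driven transcription was scored by luminescence after 18-24 h of compound exposure at 37 °C.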
A549 tox: A549 cytotoxicity, counter-screen for Nrf2 inhibitors; A549 ARE-Fluc cells, CellTiter-Fluor viability, 18-24 h; Potency, µM (highest dose often 46 µM), for inactives: at the top dose activity change, negative = cytotoxicity, most hits filed as inhibitors; actives 0.16% (n = 390,000); further: on the % scale 0 is the no-effect control and ±100 the full control effect
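A549 ARE_Fluc cells in 5% FBS OPTI-MEM were exposed to compounds in concentration-response for 18-24 h at 37 deg C. Viability was read by CellTiter-Fluor fluorescence (Ex 405/Em 525) after 30 min, before the luciferase read.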
ELG1 DNA repair: blocks ELG1-dependent DNA repair in HEK293T cells | HEK293T ELG1-luciferase reporter, luminescence, 16 h; DNA damage induced by 5-fluorouridine | Potency, µM (titrated, usually from 46.1 µM), for inactives: at the highest dose activity change, negative = inhibition, actives largely listed as inhibitors | actives 2.3% (n = 330,000); further: on the % scale 0 is the no-effect control and ±100 the full control effect; nearly all actives have a fitted effect of over 55% in size
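Step one: seed 2,000 cells per well. Step two: pin-transfer compound or DMSO alongside 5-fluorouridine. Step three: incubate 16 hr, 37 °C, 5% CO2. Step four: add ONE-Glo, wait 30 min, read luminescence.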
IDH1 R132H inh: human IDH1 R132H inhibition | AID 602179 | actives 0.093% (n = 390,000) | IDH1-R132H enzyme, NADPH consumption, diaphorase/resazurin fluorescence | Potency, µM (top dose mostly 76.6 µM), inactives show at the top dose activity change, negative = inhibition, usual class: inhibitors; further: on the % scale 0 is the no-effect control and ±100 the full control effect; nearly all actives have a fitted effect of over 65% in size
Target sequence (O75874 whole entry R132H, stated change not applied): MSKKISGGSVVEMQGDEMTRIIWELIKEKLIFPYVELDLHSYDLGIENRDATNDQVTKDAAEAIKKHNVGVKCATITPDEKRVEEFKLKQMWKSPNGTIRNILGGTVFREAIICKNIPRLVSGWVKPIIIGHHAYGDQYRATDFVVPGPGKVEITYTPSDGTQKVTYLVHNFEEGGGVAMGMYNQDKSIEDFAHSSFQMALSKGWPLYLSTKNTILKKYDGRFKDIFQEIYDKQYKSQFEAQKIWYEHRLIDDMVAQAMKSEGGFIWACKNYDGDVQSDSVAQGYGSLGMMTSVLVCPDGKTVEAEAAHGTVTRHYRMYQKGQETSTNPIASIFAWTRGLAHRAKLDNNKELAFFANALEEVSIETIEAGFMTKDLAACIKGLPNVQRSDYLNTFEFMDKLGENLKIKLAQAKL
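IDH1-R132H (0.5 ug/mL dispensed) in pH 7.5 Tris buffer was preincubated 30 min with compound, then given a substrate mix of 0.016 mM NADPH and 2 mM alpha-KG for 80 min at room temperature; remaining NADPH was read by diaphorase/resazurin fluorescence.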
The depositor's hits bear a star; [ ] = another dose, or the depositor's remark. The call rests on the fitted dose curve; in most records, active means well fitted curve in the direction sought with a large enough effect; inconclusive means small, poorly fitted or top-dose-only effect, or another doubt; inactive means no such curve, though single readings can be large; an effect the other way counts as inactive or inconclusive. Potency means the concentration at half of the fitted maximal effect.

What do the screens show for `O=c1[nH]c(CSc2nc3ccccc3[nH]2)nc2c1cnn2-c1ccccc1`?
Nrf2 ARE act: -0.2%; Nrf2 block: 14.6µM*; A549 tox: -23.7%; ELG1 DNA repair: 11.6µM*; IDH1 R132H inh: 2.9%

What do the screens show for `O=C(C1CCN(S(=O)(=O)c2ccc(Br)s2)CC1)N1CCN(c2cccc(Cl)c2)CC1`?
Nrf2 ARE act: -0.5%; Nrf2 block: inconclusive; A549 tox: -5.6%; IDH1 R132H inh: -4.4%

Results for COc1ccc(-n2cnc3c(sc4nccc(N(C)C)c43)c2=O)cc1 ?
Nrf2 ARE act: -0.9%; Nrf2 block: -15.4%; A549 tox: -11.0%; ELG1 DNA repair: inconclusive; IDH1 R132H inh: -1.0%

Results for COc1ccc(N/C=C2\CCOC2=O)cc1 ?
Nrf2 ARE act: 1.9%; Nrf2 block: -19.9%; A549 tox: 9.2%; ELG1 DNA repair: 19.0%; IDH1 R132H inh: 6.7%

How did O=C1CCc2cc(S(=O)(=O)Nc3cccc(F)c3)ccc2N1 do in these assays?
Nrf2 block: inconclusive; A549 tox: 0.3%

What do the screens show for `CCCNc1nc2c(c(=O)n(C)c(=O)n2C)n1CCCc1ccccc1`?
Nrf2 ARE act: -0.9%; Nrf2 block: inconclusive; A549 tox: -0.3%; ELG1 DNA repair: -15.9%; IDH1 R132H inh: 6.9%

Results for COc1cc2c(cc1NC(=O)c1ccccc1F)CCCC2 ?
Nrf2 ARE act: 3.16µM*; Nrf2 block: inconclusive; A549 tox: 4.5%; ELG1 DNA repair: inconclusive; IDH1 R132H inh: 1.3%

What do the screens show for `COc1ccc2ccccc2c1CN1CCN(C(=O)c2ccco2)CC1`?
Nrf2 ARE act: 0.6%; Nrf2 block: -16.2%; A549 tox: 2.0%; ELG1 DNA repair: 20.6µM*; IDH1 R132H inh: 4.1%

What do the screens show for `O=C(CSc1nc(-c2ccccc2)c(-c2ccccc2)[nH]1)N1CCN(S(=O)(=O)c2ccccc2)CC1`?
Nrf2 ARE act: 2.8%; Nrf2 block: 16.4µM*; A549 tox: -27.4%; ELG1 DNA repair: 16.4µM*; IDH1 R132H inh: 0.2%

Results for COc1cccc(NC(=O)[C@@H]2CCC(=O)N2C2OC(=O)c3ccccc32)c1 (stereo not given in full) ?
Nrf2 ARE act: -0.6%; Nrf2 block: 28.4%; A549 tox: -6.4%; ELG1 DNA repair: -11.0%; IDH1 R132H inh: 5.1%

How did Cc1cccc(OCCSc2nc3ccccc3n2CC(=O)N2CCOCC2)c1 do in these assays?
Nrf2 ARE act: 0.4%; Nrf2 block: 5.7%; A549 tox: 0.3%

How did Nc1c(C(=O)Nc2ccc(OC(F)(F)F)cc2)nnn1Cc1ccccc1 do in these assays?
Nrf2 ARE act: -1.0%; Nrf2 block: 1.4%; A549 tox: -8.9%; IDH1 R132H inh: 0.1%

Results for CSc1cccc(NC(=O)c2ccc(CN3CCc4ccccc4C3)cc2)c1 ?
Nrf2 ARE act: 3.8%; Nrf2 block: inconclusive; A549 tox: -7.7%; ELG1 DNA repair: -20.8%; IDH1 R132H inh: -6.7%

What do the screens show for `CC(=O)c1ccc(N=Cc2c(O)n(-c3cc(Cl)ccc3N3CCOCC3)c(=O)c3ccccc23)cc1`?
Nrf2 ARE act: 0.1%; A549 tox: inconclusive; ELG1 DNA repair: 7.31µM*; IDH1 R132H inh: -2.7%

How did Cc1cccc(N2CCN(C(=O)c3cn(CC(C)C)c(=O)c4c3c3ccccc3n4C)CC2)c1C do in these assays?
Nrf2 ARE act: 0.4%; Nrf2 block: 10.7%; A549 tox: -1.9%; IDH1 R132H inh: 2.5%

How did COc1ccc(C(=O)/C=C/c2ccc(O)cc2)c(O)c1CC=C(C)C do in these assays?
Nrf2 ARE act: 23.5%; Nrf2 block: 1.7%; A549 tox: -23.1%; ELG1 DNA repair: -5.8%; IDH1 R132H inh: 0.7%

How did COC(=O)c1ccc(OCC2c3cc(OC)c(OC)cc3CCN2C(=O)Cc2ccc(OC)cc2)cc1 (stereo not given) do in these assays?
Nrf2 ARE act: 6.2%; A549 tox: -3.8%; IDH1 R132H inh: 13.2%

How did CCC(=O)Nc1cccc(-c2cc3ccccc3oc2=O)c1 do in these assays?
Nrf2 ARE act: 2.1%; Nrf2 block: inconclusive; A549 tox: 7.1%; ELG1 DNA repair: inconclusive; IDH1 R132H inh: -2.8%

What do the screens show for `CCOc1ccc(C(=O)Nc2ccc(Cc3ccncc3)cc2)cc1Br`?
Nrf2 ARE act: 2.6%; Nrf2 block: 14.6µM*; A549 tox: inconclusive; ELG1 DNA repair: inconclusive; IDH1 R132H inh: -30.7%
